# Shown is part of a subset that was picked to be rich in hits.
# IDE exosite FP: insulin-degrading enzyme (human) exo-site inhibition | P14735 | purified IDE, FL-6b probe fluorescence polarization; hits give low values | z-score at 20 µM | hit rate 6.3% among 17,000 | AID 1259349;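 active = z-score of -3 or lower, meaning strong loss of probe binding signal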;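 also: His-tagged human IDE residues 42-1019 made in E. coli with 30 nM FL-6b probe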
# Target sequence (P14735 42-1019 limits assumed): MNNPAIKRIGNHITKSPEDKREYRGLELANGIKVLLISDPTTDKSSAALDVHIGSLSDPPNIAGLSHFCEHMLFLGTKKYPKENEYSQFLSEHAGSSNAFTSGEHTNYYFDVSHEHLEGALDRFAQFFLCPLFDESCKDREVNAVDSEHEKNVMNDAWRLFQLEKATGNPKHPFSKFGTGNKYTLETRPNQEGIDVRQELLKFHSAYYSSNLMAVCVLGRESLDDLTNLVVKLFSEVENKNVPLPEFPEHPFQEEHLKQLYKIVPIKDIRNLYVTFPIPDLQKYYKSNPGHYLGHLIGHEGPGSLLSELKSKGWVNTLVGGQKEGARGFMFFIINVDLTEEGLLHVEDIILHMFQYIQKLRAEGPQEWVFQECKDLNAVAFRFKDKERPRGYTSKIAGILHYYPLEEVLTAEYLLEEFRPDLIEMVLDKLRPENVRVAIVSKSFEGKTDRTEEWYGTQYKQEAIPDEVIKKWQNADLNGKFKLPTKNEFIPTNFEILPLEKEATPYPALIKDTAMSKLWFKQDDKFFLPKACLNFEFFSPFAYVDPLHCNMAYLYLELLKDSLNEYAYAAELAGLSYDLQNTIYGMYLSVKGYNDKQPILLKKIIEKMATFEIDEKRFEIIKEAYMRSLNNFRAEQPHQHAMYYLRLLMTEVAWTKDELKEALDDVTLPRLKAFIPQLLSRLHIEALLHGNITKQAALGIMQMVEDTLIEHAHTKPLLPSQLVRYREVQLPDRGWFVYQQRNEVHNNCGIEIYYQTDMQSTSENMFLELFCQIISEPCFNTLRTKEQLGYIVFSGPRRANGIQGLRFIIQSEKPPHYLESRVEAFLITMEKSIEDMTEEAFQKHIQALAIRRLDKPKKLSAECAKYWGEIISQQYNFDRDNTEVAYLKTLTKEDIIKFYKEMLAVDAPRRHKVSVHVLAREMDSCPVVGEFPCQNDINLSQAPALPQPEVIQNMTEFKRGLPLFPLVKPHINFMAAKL
# An asterisk follows results filed as active; ! = a repeat was not active.
SMILES,IDE exosite FP
COc1ccccc1-c1ccc([C@@H]2[C@H]3CN(C(=O)CN4CCOCC4)CCCCN3[C@H]2CO)cc1,0.61
COc1ccccc1C#Cc1ccc([C@H]2[C@H](CO)N3CCCCN(CCC(F)(F)F)C[C@@H]23)cc1,-6.1*
COc1ccc2c3c([nH]c2c1)[C@H](CO)N(Cc1ccc(F)cc1)CC31CN(C)C1,-1.1
C/C=C/c1ccc([C@@H]2[C@@H](CO)N3C(=O)CN(C(=O)c4cnccn4)C[C@@H]23)cc1,1.2
COc1ccc([C@@H]2C/C=C\C[C@@H](c3cccc(Cl)c3)NC(=O)[C@@H](c3ccccc3)CC(=O)N2)c(OC)c1,-0.44
O=C(NC1CCCC1)N1CC(=O)N2[C@H](CO)[C@@H](c3ccc(/C=C/c4ccccc4)cc3)[C@H]2C1,-9.5*
COc1cccc(C#Cc2ccc([C@H]3[C@@H](CO)N4C(=O)CN(C(C)=O)C[C@H]34)cc2)c1,-7.9*
COc1ccc2c3c(n(C)c2c1)[C@H](CO)N(C)CC31CCN(C(=O)c2ccc3c(c2)OCO3)CC1,0.21
N#C[C@@H]1[C@@H](c2ccccc2-c2ccccc2)[C@@H](CO)N1C(=O)NC1CCCC1,1
CCS(=O)(=O)N1CCCCN2[C@H](CO)[C@H](c3ccc(C4=CCCC4)cc3)[C@H]2C1,4.1
N#C[C@H]1[C@H](c2ccccc2C2=CCCCC2)[C@@H](CO)N1C(=O)c1cccc(F)c1,1.5
Cc1cccc(-c2ccc([C@@H]3[C@@H](CO)N4CCCCN(C(=O)NC(C)C)C[C@@H]34)cc2)c1,-5.5*
COc1ccc(-c2ccc(C3[C@@H]4CN(Cc5ccccn5)C[C@H]3N4)cc2)cc1 (stereo partly drawn),3.7
CCC(=O)N1CC2(C1)[C@@H](c1ccc(-c3ccc(F)cc3)cc1)[C@H](CO)N2C(C)=O,1.2
O=C(Cc1ccncc1)NCC[C@@H]1CC[C@@H](NS(=O)(=O)c2ccccc2Cl)[C@H](CO)O1,-0.088
CCC(=O)N1CCCCN2[C@@H](CO)[C@@H](c3ccc(-c4ccc(F)cc4)cc3)[C@@H]2C1,0.52
COc1ccccc1-c1ccc([C@H]2[C@@H](CO)N3CCCCN(C(=O)c4cccnc4)C[C@@H]23)cc1,0.24
CC(=O)N1CCCCN2[C@H](CO)[C@@H](c3ccc(C#Cc4ccccc4F)cc3)[C@@H]2C1,-7.5*
COc1ccc(C#Cc2ccc([C@@H]3[C@H](CO)N4CCCCN(C(=O)Nc5ccccc5F)C[C@@H]34)cc2)cc1,3
COc1ccc(C#Cc2ccc([C@@H]3[C@H](CO)N4C(=O)CN(C(=O)C5CCOCC5)C[C@@H]34)cc2)cc1,3.3
COc1ccc(-c2ccc([C@@H]3[C@H](CO)N4CCCCN(C(=O)c5ccc(F)cc5)C[C@@H]34)cc2)cc1,0.56
Cc1cccc(-c2ccc([C@@H]3[C@H]4CN(C(=O)c5cnccn5)CC(=O)N4[C@H]3CO)cc2)c1,-16*
COc1ccc(C[C@H]2CCn3nncc3COCCCNC2=O)cc1,0.15
Fc1ccccc1-c1ccc(C2[C@H]3CNC[C@@H]2N3CC2CC2)cc1 (stereo partly drawn),2
CCC(=O)NC[C@@H]1[C@@H](c2ccccc2)[C@H](CO)N1C(=O)C1CCC1,3.1
SMILES,IDE exosite FP
CO[C@H]1CN(C)C(=O)c2cc(NC(=O)C3CC3)ccc2OC[C@H](C)N(Cc2cc(F)ccc2F)C[C@@H]1C,0.3
COc1ccc(-c2ccc([C@H]3[C@H](CO)N4C(=O)CN(C(=O)Cc5ccccn5)C[C@@H]34)cc2)cc1,-1.3
CCCNC(=O)N1CCC2(CC1)CN(C(=O)COC)[C@H](CO)c1[nH]c3cc(OC)ccc3c12,-0.62
C/C=C/c1ccc([C@H]2[C@H](CO)N3C(=O)CN(C(=O)c4ccncc4)C[C@@H]23)cc1,0.78
CN(C)C(=O)c1cccc(-c2ccc([C@H]3[C@@H](CO)N4CCCCN(CC5CCOCC5)C[C@@H]34)cc2)c1,-0.15
COc1cccc(CN2C[C@@H]3N[C@H](C2)C3c2ccc(-c3cccc(C#N)c3)cc2)c1 (stereo partly drawn),0.37
C/C=C/c1ccc([C@@H]2[C@H](CO)N(C(=O)CC)[C@H]2CNC(=O)C2CC2)cc1,4.1
COc1ccc(-c2ccc([C@@H]3[C@@H](CO)N4C(=O)CN(C(=O)c5cccnc5)C[C@@H]34)cc2)cc1,0.76
CC(C)NC[C@H]1[C@H](c2ccc(C3=CCCCC3)cc2)[C@@H](CO)N1C(=O)NC(C)C,5.7
C/C=C/c1ccc([C@@H]2[C@@H](CO)N3C(=O)CN(C(=O)c4ccncc4)C[C@@H]23)cc1,1.1
CCCNC(=O)Nc1ccc2c(c1)OC[C@H](C)N(S(C)(=O)=O)C[C@@H](C)[C@@H](OC)CN(C)C2=O,0.71
O=C(Nc1cccc(F)c1)N1CC(=O)N2[C@H](CO)[C@H](c3ccc(Br)cc3)[C@@H]2C1,0.025
O=C(C1CC1)N1CC(=O)N2[C@H](C1)[C@H](c1ccc(C#Cc3cccc(F)c3)cc1)[C@@H]2CO,-6.1*
Cc1cccc(-c2ccc([C@H]3[C@H](CO)N4C(=O)CN(C(=O)NC5CCCCC5)C[C@@H]34)cc2)c1,-16*
CC(=O)N(C[C@H]1N[C@H](CO)[C@H]1c1ccc(-c2ccc(F)cc2)cc1)C(C)C,2.8
N#C[C@H]1N[C@H](CO)[C@H]1c1ccc(-c2ccccc2F)cc1,4.7
O=C(CN1CCOCC1)N1CCCCN2[C@H](CO)[C@H](c3ccc(C#Cc4ccccc4F)cc3)[C@@H]2C1,-5*
CCC(=O)N1CC(=O)N2[C@@H](CO)[C@@H](c3ccc(-c4ccccc4F)cc3)[C@@H]2C1,-5.6*
O=C(C1CCCC1)N1CC2(C1)[C@@H](c1ccccc1)[C@H](CO)N2Cc1ccc(Cl)cc1,-0.65
Cc1ccccc1S(=O)(=O)N1CC(=O)N2[C@H](CO)[C@@H](c3ccc(C#CCN(C)C)cc3)[C@@H]2C1,4
COc1cccc(-c2ccc(C3[C@@H]4CN(C(=O)C5CCCCC5)C[C@H]3N4)cc2)c1 (stereo partly drawn),-0.31
C[C@@H]1CN([C@H](C)CO)C(=O)c2cc(NC(=O)Nc3cccc4ccccc34)ccc2O[C@@H](C)CCCCO[C@H]1CN(C)S(=O)(=O)c1cn(C)cn1,-1.4
O=C1N[C@H](Cc2ccccc2)COCc2cn(nn2)CC[C@@H]1Cc1cccc(F)c1,0.6
COc1ccc2c3c([nH]c2c1)[C@@H](CO)N(C(C)=O)CC31CCN(C(C)=O)CC1,1.2
CCC(=O)N1CC2(CCN(C(=O)Nc3ccccc3F)CC2)c2c([nH]c3cc(OC)ccc23)[C@@H]1CO,-0.62
SMILES,IDE exosite FP
COc1ccccc1-c1ccc([C@@H]2[C@@H](CO)N3CCCCN(C(=O)c4ccncc4)C[C@H]23)cc1,-0.66
CCCC#Cc1ccc([C@@H]2[C@@H](C#N)N(C(=O)C3CCC3)[C@@H]2CO)cc1,2.2
COc1ccc(-c2ccc([C@H]3[C@@H](CO)N4C(=O)CN(C(=O)C5CC5)C[C@@H]34)cc2)cc1,-0.095
CCCNC(=O)N1CC2(CCN(Cc3cccc(OC)c3)CC2)c2c(n(C)c3cc(OC)ccc23)[C@@H]1CO,-0.7
CC(=O)N1CC2(C1)[C@H](c1ccc(-c3ccc(F)cc3)cc1)[C@@H](CO)N2CC1CC1,1.4
COc1ccc2c3c(n(C)c2c1)[C@@H](CO)N(C(=O)Nc1ccc(F)cc1)CC31CCN(S(=O)(=O)c2cccc(C)c2)CC1,-1.2
COCC(=O)N1CCCCN2[C@@H](CO)[C@@H](c3ccc(C#Cc4ccccc4)cc3)[C@@H]2C1,-8.5*

# Source: PubChem BioAssay
